The whole screen tested about 75,000 compounds, of which about 35 (0.05%) were called active. Shown is part of a subset that was picked to be rich in actives. A number with no mark means an inactive call. Calls follow the shape of the dose curve; as a rule, active = well fitted inhibition curve with a large enough effect; inconclusive = small, poorly fitted or top-dose-only effect; inactive = no such curve, though single readings can be large or run the other way.
Molecular target: Breast cancer type 1 susceptibility protein (Homo sapiens) (UniProt P38398)
Assay: qHTS Assay for Inhibitors of BRCT-Phosphoprotein Interaction (Green Fluorophore);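 also: plate controls were peptide without protein for full effect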
Details: BRCA1 BRCT-phosphopeptide binding, green fluorescence polarization; series mostly up to 76.9 µM; activity change, negative = inhibition: at the top concentration
Experimental: NIH Molecular Libraries Screening Centers Network [MLSCN]
NIH Chemical Genomics Center [NCGC]
PI Name: Natarajan, Amarnath; University of Texas
A complex of BRCT (C-terminal portion of BRCA1, MW ~35 kDa, His-tagged) and fluorescently labeled pBACH1 phosphorylated 10 aa peptide fragment of BACH1, a helicase implicated in DNA repair, is incubated with library members. Inhibitors of BRCT-pBACH1 binding are detected by a decrease in the fluorescence polarization (FP) of the fluorophore. In order to minimize the effect of fluorescence artifacts and to increase the overall robustness of the screen, the compound library members were incubated in separate reactions with fluorescein labeled probe-protein complexes. Protein and labeled probes were supplied by Dr. Amarnath Natarajan, Department of Pharmacology and Toxicology, University of Texas Medical Branch Galveston, TX.
Assay Buffer: 16mM Na2HPO4, 4 mM NaH2PO4, 150 mM NaCl, 1 mM EDTA, 1 mM DTT, 0.02% NaN3, and 0.01% Tween 20 at pH 7.3.
100 nM labeled decapeptide/250 nM protein in columns 1, 2, 5 - 48. Titration of unlabeled decapeptide control (from 10 mM, then 1:2 dilution in duplicate) pin-transferred to column 2, rows 1 to 16. Column 1 is neutral.
Three uL of reagents were dispensed to 1536-well Greiner black solid-bottom plates. Compounds and controls (23 nL) were transferred
via Kalypsys PinTool. The plates were incubated for 12 min at room temperature, and then read on ViewLux (Perkin-Elmer) High throughput CCD imager using FITC for the fluorescein-labeled decapeptide probe polarization filter sets. During dispense, reagent bottles were kept submerged into 4 deg C water bath and all liquid lines were covered with aluminum foil to minimize probe and protein degradation. All screening operations were performed on a Kalypsys robotic system (Kalypsys, Inc., San Diego, CA) containing one RX-130 and two RX-90 anthropomorphic robotic arms. The timing and order of assay plates passing through the screening system were adjusted such that each compound library plate was assayed against the fluorescein- and rhodamine-labeled assay systems at immediately adjacent time points.

Breast cancer type 1 susceptibility protein (Homo sapiens), sequence (P38398 whole entry, looked up): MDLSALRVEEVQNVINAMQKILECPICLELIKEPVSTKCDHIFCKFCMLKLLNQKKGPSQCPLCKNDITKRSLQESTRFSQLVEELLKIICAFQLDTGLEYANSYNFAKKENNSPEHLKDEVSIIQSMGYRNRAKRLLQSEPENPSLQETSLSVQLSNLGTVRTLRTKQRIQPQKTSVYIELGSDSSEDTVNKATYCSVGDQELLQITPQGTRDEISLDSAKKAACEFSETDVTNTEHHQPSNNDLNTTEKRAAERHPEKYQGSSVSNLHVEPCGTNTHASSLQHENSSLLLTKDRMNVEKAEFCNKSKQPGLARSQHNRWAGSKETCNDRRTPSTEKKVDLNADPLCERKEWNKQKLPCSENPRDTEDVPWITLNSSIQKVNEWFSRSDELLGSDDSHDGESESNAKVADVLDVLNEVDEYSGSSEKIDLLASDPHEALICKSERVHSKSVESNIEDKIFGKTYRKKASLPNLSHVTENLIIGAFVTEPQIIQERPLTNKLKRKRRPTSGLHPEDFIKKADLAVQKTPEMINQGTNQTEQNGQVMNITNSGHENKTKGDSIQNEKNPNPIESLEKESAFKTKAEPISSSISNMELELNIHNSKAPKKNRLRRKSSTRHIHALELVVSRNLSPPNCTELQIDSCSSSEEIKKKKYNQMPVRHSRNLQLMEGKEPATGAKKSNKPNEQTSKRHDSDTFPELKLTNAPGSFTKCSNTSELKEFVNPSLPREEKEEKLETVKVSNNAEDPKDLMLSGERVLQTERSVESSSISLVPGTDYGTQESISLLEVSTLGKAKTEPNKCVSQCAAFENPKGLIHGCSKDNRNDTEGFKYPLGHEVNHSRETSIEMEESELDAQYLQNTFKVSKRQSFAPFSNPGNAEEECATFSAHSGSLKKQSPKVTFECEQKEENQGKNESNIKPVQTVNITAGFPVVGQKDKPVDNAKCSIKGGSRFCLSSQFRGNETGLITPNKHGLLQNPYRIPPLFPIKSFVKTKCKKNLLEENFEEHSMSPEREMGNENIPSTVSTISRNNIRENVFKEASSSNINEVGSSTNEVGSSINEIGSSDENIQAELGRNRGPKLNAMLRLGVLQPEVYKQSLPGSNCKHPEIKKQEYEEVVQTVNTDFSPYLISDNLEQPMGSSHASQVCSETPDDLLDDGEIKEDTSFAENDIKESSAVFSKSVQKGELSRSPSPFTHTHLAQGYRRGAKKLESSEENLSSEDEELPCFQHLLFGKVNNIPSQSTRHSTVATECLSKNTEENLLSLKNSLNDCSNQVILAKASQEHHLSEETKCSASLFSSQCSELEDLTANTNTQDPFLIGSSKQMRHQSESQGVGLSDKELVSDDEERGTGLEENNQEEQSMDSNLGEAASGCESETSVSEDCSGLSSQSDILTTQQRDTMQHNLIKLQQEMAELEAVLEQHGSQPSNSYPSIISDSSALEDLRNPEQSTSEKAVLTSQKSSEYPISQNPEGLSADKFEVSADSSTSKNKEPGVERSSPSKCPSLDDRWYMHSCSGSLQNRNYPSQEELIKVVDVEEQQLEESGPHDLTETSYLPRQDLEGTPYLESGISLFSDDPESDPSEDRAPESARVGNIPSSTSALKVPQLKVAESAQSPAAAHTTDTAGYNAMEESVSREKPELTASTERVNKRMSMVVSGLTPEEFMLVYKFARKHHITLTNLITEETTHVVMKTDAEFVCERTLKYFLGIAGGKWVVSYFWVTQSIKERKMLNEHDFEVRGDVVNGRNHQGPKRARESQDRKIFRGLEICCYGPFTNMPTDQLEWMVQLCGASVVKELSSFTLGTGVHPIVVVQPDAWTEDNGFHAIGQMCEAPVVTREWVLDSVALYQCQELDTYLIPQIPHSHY

Row | Compound | activity change, negative = inhibition
1 | COc1ccccc1-c1nc(NCc2cccs2)c2ccccc2n1 | 0.498%
2 | Cn1c(SCC(=O)Nc2cccc(NC(=O)c3cccs3)c2)nnc1-c1ccncc1 | -1.53%
3 | Cc1nc(C)c(C(=O)Nc2cccc(C)c2C)o1 | 0.798%
4 | CCn1c(CNC(=O)c2ccc(OC)c(OC)c2)nnc1SCC(=O)Nc1ccccc1 | -1.99%
5 | COc1cc2c(cc1O)C(SC)=NC(C)(C)C2 | -1.19%
6 | Cn1nc(-c2ccc(N3CCOCC3)c(NC(=O)c3ccccc3)c2)c2ccccc2c1=O | 3.23%
7 | CCOC(=O)CN1C(=O)C(O)(CC(=O)c2ccccn2)c2ccccc21 (stereo unspecified) | -0.714%
8 | CC1CN(C(=O)CN2C(=O)NC(C)(c3ccccc3)C2=O)CC(C)O1 (stereo unspecified) | 1.73%
9 | COc1cc([C@H]2c3cc4c(cc3[C@@H](O[C@@H]3O[C@H]5CO[C@@H](C)O[C@]5(O)C[C@H]3O)[C@@H]3COC(=O)[C@H]23)OCO4)cc(OC)c1O | -3.38%
10 | O=C(NCc1ccc(Cl)cc1)c1cc2c(nc3sccn32)s1 | -0.656%
11 | Cc1ccc(N(C(=O)CC2NC(=O)NC2=O)C2(C(=O)NC3CCCC3)CCCCC2)cc1 (stereo unspecified) | -3.02%
12 | CO[C@H]1COC(=O)[C@@H](C)NC(=O)C/C=C\[C@@H](C)[C@H](OC)COC(=O)C/C=C\[C@@H]1C | -2.28% [at 15.4 µM]
13 | CC1(C)Cc2cccc(OCC(=O)Nc3nccs3)c2O1 | -0.382%
14 | Cc1cc(N=CC2=C(O)CCCC2=O)no1 | 0.2%
15 | CCSc1ncnc2c(C#N)c3n(c12)CCCCC3 | 4.45%
16 | CSCCC1NC2(C(=O)Nc3ccc(Cl)cc32)[C@@H]2C(=O)N(C3CCCC3)C(=O)[C@H]12 (stereo partly specified) | -0.643%
17 | CCOc1ccc(NC(=O)Nc2cc(C)ccc2OC)cc1 | -0.177%
18 | COC1C[C@@H](O[C@@H]2C(C)C(=O)OC(C)C(C)C(O)C(C)C(=O)[C@@]3(CO3)CC(C)C(OC3OC(C)CC(N(C)C)C3O)C2C)OC(C)[C@@H]1O (stereo partly specified) | -1.55% [at 3.08 µM]
19 | CCOC(=O)Nc1ccccc1N1C(=O)c2ccccc2C1=O | -2.15%
20 | CC(C)NC(=O)N1CC[C@@]2(CCCN(C(=O)c3cccc(F)c3)C2)C1 | -3.78%
21 | CN(C)CCNC(=O)C(C(=O)c1ccccc1)n1ccccc1=O (stereo unspecified) | -2.08%
22 | O=C(CC1NCCNC1=O)Nc1ccc(Oc2ccccc2)cc1 (stereo unspecified) | -1.54%
23 | O=C(Nc1cccc2c1CCCC2)C1CCN(C(=O)NC2CCCCC2)CC1 | 2%
24 | O=C(CN1C(=O)CSc2ncccc21)N1CCOCC1 | 0.57%
25 | CCC1CCCCN1C(=O)Nc1cccc(NC(=O)N2CCCCC2CC)c1 (stereo unspecified) | 0.63%
26 | O=C(c1cnccn1)N1CCC2(CCN(Cc3cc(C(F)(F)F)cc(C(F)(F)F)c3)CC2)CC1 | 0.461%

Reference: PubChem BioAssay AID875 (National Center for Advancing Translational Sciences (NCATS), 2007)
